# Pf growth 48h: inhibits P. falciparum growth in the first generation, 48 h. P. falciparum luciferase growth in erythrocytes, 48 h. Potency, µM (doses to about 28.7 µM), inactives show at the top dose activity change, negative = inhibition, usual class: inhibitors. 5.9% of 310,000 active. AID 504832; note: potency is the fitted concentration of half-maximal effect; % is set by controls: 0 for no effect and ±100 for the full control effect
#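 Luminescence readout; reporter = integrated firefly luciferase in P. falciparum. RBC culture at 2% hematocrit, 0.1% parasitemia final, 37 C/5% CO2; decreased signal taken as growth inhibition.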
# CHX counter: counter-screen hit for Shiga toxin inhibitors, cycloheximide; max response, %; AID 2314; 12% of 300,000 active; cell reporter, cycloheximide protein synthesis inhibition counterscreen; in the data active = max response mostly above about 13%, no sharp cut-off; inactive = mostly below about 14%; note: read at 38.3 µM for the half of the compounds with a filed dose; 0% is about no effect
# SARS PLpro yeast-1: blocks SARS-CoV papain-like protease in a yeast assay; S. cerevisiae expressing SARS-CoV PLpro, growth rescue; Potency, µM (top dose mostly 32.9 µM), for inactives: top-dose activity, positive = growth rescue, hits mostly activators; 0.19% of 330,000 active; AID 485353; calls by dose curve; note: potency is the fitted concentration of half-maximal effect; 0% is about no effect; nearly all actives have a fitted effect of over 55% in size
# Pf growth 96h: inhibits malaria parasite growth, 96 h; Potency, µM (series often up to 28.7 µM), without a hit: at the top dose activity change, negative = inhibition, hits mostly inhibitors; 6.9% of 320,000 active; P. falciparum luciferase reporter growth, 96 h; note: potency is the fitted concentration of half-maximal effect; % is set by controls: 0 for no effect and ±100 for the full control effect
#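 Compounds incubated with erythrocytes infected by luciferase-expressing P. falciparum (2% hematocrit, 0.05% parasitemia final) for 96 hours, 37 C in 5% CO2. Growth inhibition scored as decreased luciferase luminescence.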
# Shiga inhibitor: inhibitors of Shiga toxin in Vero cells | inhibition, % at 38.7 µM | 9.2% of 290,000 active | Vero cells, Shiga toxin protein synthesis inhibition reporter; in the data active = inhibition mostly above about 28%, no sharp cut-off; inactive = mostly below about 43%; note: 0% is about no effect
# NS1 inh: influenza NS1 inhibition; Potency, µM (top dose mostly 46.1 µM), for the others: at the top dose activity, positive = more growth; 0.4% of 270,000 active; AID 2326; calls by dose curve; note: potency is the fitted concentration of half-maximal effect; actives are rising curves; nearly all actives have a fitted effect of over 50% in size
#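 Read-out: OD600 growth recovery of NS1-expressing budding yeast. Cells grown overnight at 30C in -URA glucose medium, washed, resuspended and diluted 1:100 in 2% galactose assay medium, pH 6.0. Same strain lacking NS1 served as positive control.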
# SARS PLpro yeast-2: Inhibits SARS-CoV PLP in yeast, hit validation | yeast expressing SARS-CoV PLpro, growth phenotype rescue | shares compounds with SARS PLpro yeast-1 | 19% of 1,000 active | calls only; call rule not given here
# CLK4 cf ADPGlo: confirmation of inhibitors of human CDC-like kinase 4; shares compounds with Pf growth 48h; recombinant Clk4, RS peptide, ADP-Glo luminescence; 80% of 65 active; Potency, µM (top dose mostly 80 µM), for inactives: top-dose activity, negative = inhibition, usual class: inhibitors
# Target sequence (Q9HAZ1 whole entry, looked up): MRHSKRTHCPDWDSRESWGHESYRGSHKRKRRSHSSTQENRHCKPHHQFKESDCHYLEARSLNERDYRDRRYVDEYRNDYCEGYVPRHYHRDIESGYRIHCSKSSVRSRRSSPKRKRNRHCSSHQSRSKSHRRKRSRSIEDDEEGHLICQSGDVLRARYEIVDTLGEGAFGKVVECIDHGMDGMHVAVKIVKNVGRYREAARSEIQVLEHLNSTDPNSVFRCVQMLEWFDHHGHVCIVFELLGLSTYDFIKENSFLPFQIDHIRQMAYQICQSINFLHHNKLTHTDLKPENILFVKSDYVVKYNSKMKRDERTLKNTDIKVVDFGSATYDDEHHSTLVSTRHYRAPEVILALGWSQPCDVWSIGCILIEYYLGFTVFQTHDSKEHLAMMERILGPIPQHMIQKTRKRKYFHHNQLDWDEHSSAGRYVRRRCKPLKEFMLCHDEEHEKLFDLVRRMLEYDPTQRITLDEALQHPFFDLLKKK
# CLK4 ADP FP: confirmation of human CDC-like kinase 4 (CLK4) inhibitors | Potency, µM (series often up to 80 µM), for inactives: at the highest dose activity, negative = inhibition, usual class: inhibitors | recombinant Clk4, ADP Transcreener FP, RS peptide | 70% of 65 active | shares compounds with Pf growth 48h
# Active calls of the source: *; i = inactive; ? = inconclusive; · = no result given; ! = repeats disagree; [ ] = another dose, or the depositor's remark. An excerpt weighted towards active compounds, which were near 21% of everything screened. Unless noted, calls come from the whole dose curve; as a rule, active = well fitted curve in the direction sought with a large enough effect; inconclusive = small, poorly fitted or top-dose-only effect, or another doubt; inactive = no such curve, though single readings can be large; an effect the other way counts as inactive or inconclusive.
SMILES,Pf growth 48h,CHX counter,SARS PLpro yeast-1,Pf growth 96h,Shiga inhibitor,NS1 inh,SARS PLpro yeast-2,CLK4 cf ADPGlo,CLK4 ADP FP
CNc1nc(C)cc(C)c1S(=O)(=O)c1ccc(C)cc1,5%,-1,-2%,3%,-3,-17%,·,·,·
Clc1cccc(-c2ccc3ncnc(NCc4ccc5c(c4)OCO5)c3c2)c1,6.6µM*,·,-4%,1.5µM*,·,·,·,?,?
Cc1nnsc1C(=O)N/N=C/c1ccc2ccccc2c1O,2.6µM*,0,1µM*,3.3µM*,20,9%,i,·,·
O=C(NCc1n[nH]c(=S)n1-c1ccc(Cl)c(Cl)c1)c1ccc(S(=O)(=O)N2CCOCC2)cc1,?,8,3%,10%,1,·,·,·,·
Cn1ccc2cc(-c3ccc4ncnc(NCc5ccc6c(c5)OCO6)c4c3)ccc21,13µM*,·,2%,?,·,·,·,?,-17%
COc1cccc(-c2ccc3ncnc(N(C)Cc4ccco4)c3c2)c1,?,·,-5%,15µM*,·,·,·,0.35µM*,0.45µM*
Cc1nnc2c3ccccc3c(-c3ccc(O)cc3)nn12,·,-3,?,2%,-7,2%,i,·,·
COc1cccc(CNC(=O)Cc2ccc(NC3=NC4CS(=O)(=O)CC4S3)cc2)c1 (stereo not drawn),-2%,0,10%,?,-8,18%,·,·,·
CC(=O)Nc1cccc(C(=O)Nc2ccccc2C(=O)O)c1,-12%,-2,?,·,-17,1%,·,·,·
CC(=O)Nc1cccc(-c2nnc(-c3ccccc3)o2)c1,28%,45*,?,·,106*,-27%,?,·,·
COc1cccc(-c2ccc3ncnc(NCc4cc(C)cs4)c3c2)c1,6.6µM*,·,6.3µM*!,4.1µM*,·,·,i,0.89µM*,1.3µM*
CNC(=S)Nc1cccc(C(=O)O)c1,14%,-1,0%,-39%[5.75 µM],-6,7%,·,·,·
c1cncc(CNc2ncnc3ccc(-c4ccc5c(c4)OCO5)cc23)c1,?,·,7%,8%,·,·,·,0.13µM*,0.089µM*
O=C(CNCCCO)Nc1cc(C(F)(F)F)cc(NC(=O)CNCCCO)c1Cl,16%,2,?,?,-9,15%,i,·,·
COC(=O)C1=C(C(=O)OC)[C@@H]2Nc3ccccc3[C@@]23C[C@@H](C(=O)OC)N(C(C)=O)C3=N1,37%,-4,0%,51%,-7,2%,·,·,·
CCOc1ccc(NC(=O)c2sc3nc(C)nc(N4CCOCC4)c3c2C)cc1,-28%,-2,-14%,-7%,2,4%,·,·,·
c1nc(NCc2ccc3c(c2)OCO3)c2cc(-c3ccc4c(c3)OCCO4)ccc2n1,13µM*,·,2%,?,·,·,·,1.8µM*,2.2µM*
Cc1ccc(CNC(=O)C23CN(Cc4ccccc4)CC2C(c2ccc([N+](=O)[O-])cc2)=NO3)o1 (stereo not drawn),?,2,-7%,?,-5,1%,·,·,·
CC(COC(=O)c1ccccc1)(COC(=O)c1ccccc1)/[N+]([O-])=C/c1ccccc1,13%,1,?,29%,-3,-16%,i,·,·
Cc1cccc(-c2ccc3ncnc(NCc4cccnc4)c3c2)c1,9.3µM*,·,6.3µM*!,?,·,·,i,6.3µM*,10µM*
COc1cccc(-c2ccc3ncnc(NCc4ccc5c(c4)OCO5)c3c2)c1,9.3µM*,·,3%,7.4µM*,·,·,·,1.3µM*,2.2µM*
CCCCn1c(C)cc2c(c1=O)C1O[C@](c3ccsc3)(Cc3ccccc31)O2,?,-3,0%[6.58 µM],5%[5.75 µM],i,14%,·,·,·
Cc1nc([N+](=O)[O-])c(Sc2nc3ccc([N+](=O)[O-])cc3[nH]2)n1Cc1ccccc1,?,-2,10µM*,?,-5,-31%,i,·,·
O=C(Cn1cnc2ccccc2c1=O)NCCC(=O)Nc1ccc2c(c1)OCO2,3%,-1,-7%,2%,-4,·,·,·,·
Cc1cc(SCC(=O)N/N=C/c2ccc(O)cc2O)c(C)cc1Br,?,-4,10µM*,·,-15,-85%,i,·,·
Cc1cccc(-c2ccc3ncnc(NCc4cccs4)c3c2)c1,3.7µM*!,·,6.3µM*!,3.3µM*,·,·,i,7.9µM*,16µM*
